Compound activity deposited in PubChem BioAssay by Broad Institute.
This is one part of a sample in which hits are shown more often than they occur.
Tgondii IFNg: T. gondii growth inhibition under IFN-gamma; activity change, negative = inhibition, % (no concentration beside the values); AID 1259416; Toxoplasma gondii growth in IFN-gamma-treated host cells; active compounds read low; 69,000 tested, 3.8% active; in the data active = activity change below about -70%, passing the limit was not always enough;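 note: host cells are HeLa cells infected with Toxoplasma gondii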
An asterisk follows results filed as active; i = inactive; ! = not active in a repeat.

SMILES	Tgondii IFNg
NC(=O)c1cnc2n1CCN(C(=O)CSc1ccc(Cl)cc1)C2	4
Cc1c(Cl)cccc1-c1ccc(CNCCCSc2ncccn2)o1	4
Cn1ccnc1CN1CCCC2(COCCN(c3cccc(C#N)n3)C2)C1 (configuration not stated)	-14
CN(C)C(=O)C1Cn2ccnc2C2(CCN(S(=O)(=O)c3ccc(F)cc3)CC2)O1 (configuration not stated)	3
COc1ccccc1-c1cn(CC[C@@H]2CC[C@H](NC(=O)C3CCCCC3)[C@@H](CO)O2)nn1	-44
Cc1c(C(F)(F)F)nc(-c2ccc(CN3CCN(C)C(=O)C3)cc2)[nH]c1=O	-24
COc1cccc(-c2cc(C(=O)NC3CC(=O)N(c4ccccc4OC)C3)[nH]n2)c1 (configuration not stated)	13
CC1(C)Cc2ccccc2-c2nc(-c3ccccc3)oc(=O)c21	6
Nc1ncnc2c1ncn2C1OC(COP(=O)(O)O)C(O)C1O (configuration not stated) (tested in a mixture with another compound)	18
Cc1cc(NC(=O)N2CCC3(CC2)Nc2ccccc2-n2cccc23)ccc1Br	-116*
COc1cc(Nc2c(C#N)cnc3cc(OCCCN4CCN(C)CC4)c(OC)cc23)c(Cl)cc1Cl	-79*
CC(=O)c1cc(C2CC(=O)Nc3c2c(C)nn3Cc2ccccc2)cs1 (configuration not stated)	-24
CO[C@@H]1CN(C)C(=O)c2cc(NC(=O)Nc3c(C)noc3C)ccc2OC[C@H](C)NC[C@H]1C	207
CN(C)CCN(Cc1cccs1)S(=O)(=O)c1ccc2[nH]c(=O)ccc2c1	361
O=C(CN1CCCC1Cn1cccn1)Nc1nc2c(s1)CCCC2 (configuration not stated)	-78*
C=CCN(Cc1ccccn1)C(=O)c1cccnc1	3
Cc1cnn(Cc2nc(-c3ccc(NC(=O)c4ccc(Cl)cc4)cc3)oc2C)c1	-87*
CCOC(=O)c1c(C)oc2cc(Br)c(OC(C)C(=O)OCC)cc12 (configuration not stated)	-10
CN1C(=O)c2cc(NS(=O)(=O)c3cccc(F)c3)ccc2OC[C@@H]2O[C@H](CC(=O)NCCN3CCCCC3)CC[C@@H]21	-18
O=C(c1ccccc1F)N1CCc2c([nH]c3ccccc23)C1c1ccccc1 (configuration not stated)	39
CCNc1nc(C)c(C(=O)N2CCC(c3nn(C)c(=O)n3CC)CC2)s1	62
Cc1cccc(Cl)c1NC(=O)N1CCCCC1CCN1CCOCC1 (configuration not stated)	7
N#Cc1ccc(-c2ccc3c(c2)[C@@H]2[C@@H](CCN2C(=O)C2CCCCC2)[C@@H](CO)N3)cc1	-63
COc1ccc(NC(=O)c2cncc(NS(=O)(=O)c3ccc(Br)cc3)c2)cc1	24
OC(COCc1ccccc1)CN1CCNCC1 (configuration not stated)	-11
SMILES	Tgondii IFNg
CCc1ccc(NC(=S)Nc2ccc(Cl)cc2C(=O)c2ccccc2)cc1	-96*
Cc1ccc(CNC(=O)c2nc(Nc3ccccc3)c3ccccc3n2)cc1	57
CCCn1c(=O)c(-c2nc(-c3ccc(OC)c(F)c3)no2)c(O)c2ccccc21	-54
Cc1ncsc1C(=O)N1CCCCC1c1ccc2c(=O)n(C)c(=O)n(C)c2n1 (configuration not stated)	-37
CCCCCC#CC(=O)Nc1nc2cc(C)c(C)cc2[nH]1	84
COCCNc1ccnc(C2COCCN2CC2CCOCC2)n1 (configuration not stated)	0
CCOC1CCN(CC(=O)Nc2c(C)nn(-c3ccc(C)c(C)c3)c2C)CC1	-2
O=C(c1ccco1)N1Cc2nccn2CC(COc2cccnc2)C1 (configuration not stated)	0
COc1cccc(-c2nc3c(s2)CN(S(=O)(=O)c2cccc(Cl)c2)CC3)c1	-36
CCCc1cc(C(=O)N2CCCC(c3[nH]c4c(C)cccc4c3-c3ccncc3)C2)no1 (configuration not stated)	-116*
COc1ccc2c(c1)OC(C)(C)CC2N (configuration not stated)	0
CC(=O)Oc1cccc(-c2csc(-n3nc(C(F)(F)F)cc3-c3ccc(Cl)cc3)n2)c1	-93*
Cc1n[nH]c(C)c1CCN(C)C(=O)c1cn(C2CCCCCC2)nn1	3
c1ccc2nc3c(cc(N4CCOCC4)c4ccccc43)nc2c1	-104*
N#C[C@H]1[C@@H](c2ccccc2C2=CCCC2)[C@H](CO)N1C(=O)C1CCOCC1	-43
O=C(c1ccc[nH]1)N1CC[C@H](O)[C@@H]1Cc1cccnc1	-29
COc1cc2c(cc1O)CC[C@@H]1[C@@H]2CC[C@]2(C)[C@@H](O)CC[C@@H]12	-83*!
COC(=O)c1cc2c(cc1NC(=O)c1nc(-c3ccc(C)cc3)n3c1CCCCC3)OCO2	284
O=C(Cn1[nH]c(=O)ccc1=O)N1CCCN(Cc2cccs2)CC1	6
COc1ccc(-c2ccnc(-c3cccs3)n2)cc1	-103*
CC(C)c1nccn1C(C)C(=O)NCc1cc2ccc(F)cc2[nH]c1=O (configuration not stated)	8
COc1ccc(-c2cc(C(=O)NC3CC3)ccn2)cc1Cl	11
C#CC1(OCC(O)CN2CCN(c3ccccc3OC)CC2)CCCCC1 (configuration not stated)	18
COc1ccccc1-c1ccc2c(c1)[C@H]1[C@H](CCN1Cc1ccccc1F)[C@@H](CO)N2	-56
OC[C@H]1O[C@@H](n2cnc3c(NCc4ccco4)ncnc32)[C@H](O)[C@@H]1O	-83*
SMILES	Tgondii IFNg
Cc1c(-c2ccnc(SCc3ccccc3)n2)sc2ccc(Cl)cc12	16
COc1ccc(NC(=O)c2ccc(-n3c(C)ccc3C)cc2)c(OC)c1	14
CSCCC(NC(=O)c1cccnc1)C(=O)O (configuration not stated)	11
O=C(Cn1ncc2c(N3CCCCCC3)ncnc21)NCc1ccc(F)cc1	-99*
COC(=O)c1ccc(NC(=S)NC(C)(C)C)cc1	29
CSc1ccc(C2c3[nH]c4ccccc4c3CCN2C(=O)CN2C(=O)COc3ccccc32)cc1 (configuration not stated)	45
CC(C)=CCC/C(C)=C/COc1ccc2ccc(=O)oc2c1	19
O=c1cc(CN2CCN(c3cccc(Cl)c3)CC2)c2cc(O)c(-c3ccccc3)cc2o1	33
Cc1ccc2c(c1C)-n1cccc1C1(CCN(C(=O)CC3CCCC3)CC1)N2	-88*
COCCN1CCC2(CCCN(C(=O)c3cscn3)CC2)C1=O (configuration not stated)	99
CC(C)c1cc(C(=O)NC(c2ccccc2)c2ccnn2C)n(C)n1 (configuration not stated)	19
CCCCNc1c2c3c(cccc3[nH]c1=O)C(=O)c1ccccc1-2	20
COCc1cc(CN2CCN(c3nccc4occc34)CC2)ccc1OC	148
COc1ccc2cc(-c3cc(-c4cc(Cl)cc(Cl)c4)nn3[C@@H](C)c3ccc(C(=O)NCCC(=O)O)cc3)ccc2c1	-73*
COc1nc2c(cc1C(=O)Nc1cnc3n1CCCC3)C(=O)N(C1CCCC1)C2	-9
O=C1CCC(NC(=O)OCc2ccccc2)(C(=O)O)O1 (configuration not stated)	6
Cn1cnnc1Sc1cc(C#N)c(C#N)cc1Sc1nncn1C	-41
N[C@@H](CSCc1c(F)cccc1Cl)C(=O)O	35
COCc1ncc(CN2CCN(C(=O)c3ccc(OC)cc3)CC2)cn1	4
